TWEAK Fn14 block = TWEAK-Fn14 signaling inhibition. TWEAK-stimulated Fn14 reporter cells, luciferase luminescence, 8 h. AID 1159606. inhibition, % at 10 µM. hit rate 2% among 360,000; in the data active = inhibition above about 50%
HIF-2a inh = blocks HIF-2a reporter activity. inhibition, % at 18.8 µM. hit rate 0.72% among 360,000. 786-0 RCC cells HIF-2a reporter, luciferase luminescence, overnight;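 active = inhibition of the luminescence signal of 40% or more relative to plate controls, in a single-dose primary screen at 18.75 µM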
KKLEB tox = reduces viability of KKLEB cystic fibrosis airway cells | activity change (cytotoxicity), % at 5 µM | AID 602141 | hit rate 0.36% among 360,000 | KKLEB CF airway cells viability, ATPlite luminescence, overnight; active compounds read low; cells stimulated with P. aeruginosa culture filtrate;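 active = corrected activity change at or below -50% at 5 µM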
Peg3 promoter = Peg3 promoter activity inhibition | HeLa PEG-Prom luciferase reporter, luminescence, overnight | inhibition, % at 20 µM | hit rate 1.7% among 360,000 | AID 588405;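 active = inhibition of at least 50% at 20 µM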
CF NFkB inh = inhibitors of cystic fibrosis induced NF-kB. inhibition, % at 5 µM. AID 588850. hit rate 0.86% among 360,000. KKLEB NF-kB-GFP reporter, PAF-induced, GFP fluorescence overnight;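 active = at least 50% inhibition at 5 µM, scaled per plate between neutral and stimulator controls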;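 also: PAF is a Pseudomonas aeruginosa culture filtrate used as stimulus; plate controls were PAF-stimulated DMSO wells for no effect and unstimulated DMSO wells for full effect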
TROY NFkB inh = TROY signaling inhibition; Q293 LMP1-TROYcd NF-kB luciferase reporter, 4 h; hit rate 0.98% among 360,000; inhibition, % at 10 µM;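 active = compounds whose plate-normalised and pattern-corrected inhibition of the luciferase reporter signal at the single screening dose is 50% or more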
* hit, by the source's call; . = no result given. This is a sample that favours compounds with a hit; in the whole collection about 4% have one here.

SMILES	TWEAK Fn14 block	HIF-2a inh	KKLEB tox	Peg3 promoter	CF NFkB inh	TROY NFkB inh
CCOC(=O)[C@H]1[C@H]2COc3ccc(OC)cc3[C@@H]2N2C(=O)CN(C)C(=O)[C@@]12C	-3	14	11	0	-18	-14
COc1ccc(-c2nc3ccccc3[nH]2)cc1	66*	-40	-18	-21	-10	36
COc1ccc(-c2nnc(SCc3nc4ccccc4c(=O)[nH]3)o2)cc1	51*	-52	-9	-20	7	56*
COc1cc(OC)nc(Nc2nc(C(N)CCc3ccccc3)cs2)n1 (centres undefined)	-32	16	-17	16	11	4
COc1ccc(NC(=O)N(C)[C@H]2C[C@H]3c4[nH]c5ccc(-c6ccc7c(c6)OCO7)cc5c4CCN3C[C@H]2[C@H](C)O)cc1	7	-11	-2	55*	10	13
COc1ccc(C(C)=O)cc1COC(=O)CSCC(=O)Nc1ccc(C)cc1	-4	-6	0	-24	-13	7
O=C1Nc2ccccc2Nc2ccc([N+](=O)[O-])cc21	13	9	2	1	-15	-17
COc1ccc(CC2=CC(=O)c3ccccc3C2=O)cc1	29	22	12	47	52*	1
O=C(NC1=NC2CCCCC2N1)c1ccccc1 (centres undefined)	76*	-20	-1	-17	-2	44
Cc1cccc(-n2c(SCC(=O)NCC3CCCO3)nc3ccccc3c2=O)c1C (centres undefined)	12	8	10	15	-23	5
COc1ccc(-c2c(C)nn3c(N)c(C#N)cnc23)cc1OC	50*	34	-8	31	2	-6
O=C(CN(C(=O)CCC(=O)Nc1nccs1)c1cccc(F)c1)NCCc1ccccc1	-10	17	8	5	-11	-22
COc1ccc(C2/C=C\CN(C(=O)C3CC3)[C@H](Cc3ccccc3)C(=O)N2Cc2ccc(F)cc2)cc1 (some centres undefined)	10	12	-4	21	0	6
COc1ccc(-c2n[nH]c(C)c2-c2ccc(Cl)cc2)c(O)c1	2	27	-5	62*	-14	10
COCc1c(C(=O)OCc2nc3ccsc3c(=O)[nH]2)oc2ccccc12	-1	7	3	10	12	1
CC(C(=O)Nc1ccc(N2CCOCC2)cc1)N1C(=O)NC(C)(C)C1=O (centres undefined)	3	5	-1	-6	14	12
CC(C)C[C@@H](CN1CCC[C@@H]1CN1C(=S)NC[C@@H]1Cc1ccc(O)cc1)N1C[C@H](Cc2ccc(O)cc2)N(CC2CCCCCC2)C1=S	30	-31	-2	80*	29	7
CS(=O)(=O)c1ccc(-c2sc3ccccc3c2C(=O)NCCCN2CCOCC2)cc1	-9	13	2	6	-9	-15
COc1ccc(S(=O)(=O)NCCSCc2ccco2)cc1	72*	19	9	15	1	.
NC(CCc1ccccc1)c1csc(Nc2ccc(C(F)(F)F)cn2)n1 (centres undefined)	-17	15	-12	110*	18	-8
CC(NC(=O)c1ccco1)c1nc(-c2ccc(C(C)(C)C)cc2)no1 (centres undefined)	57*	-59	4	-49	-19	20
CC(C)Nc1ncnc2c1ncn2[C@H]1CN(Cc2ccco2)C[C@@H](CO)O1	-2	-5	1	11	-20	-3
c1ccc(-c2ccc3ccccc3n2)cc1	-19	-236	10	-278	-34	-56
CCN(CC)c1ccc(C(NC(=O)C(C)C)c2ccc3cccnc3c2O)cc1 (centres undefined)	-9	5	-3	48	-9	6
CC1CCCN(c2sc(S(C)(=O)=O)nc2S(=O)(=O)c2ccc(Cl)cc2)C1 (centres undefined)	51*	16	-17	18	39	19
SMILES	TWEAK Fn14 block	HIF-2a inh	KKLEB tox	Peg3 promoter	CF NFkB inh	TROY NFkB inh
COc1cc(/C=N/NC(=O)Cc2ccccc2)ccc1Oc1ccc([N+](=O)[O-])cc1[N+](=O)[O-]	52*	-1	0	15	9	21
O=C(N/N=C/c1ccco1)c1cc(-c2cccc(Br)c2)nc2ccccc12	77*	-74	0	-7	-31	48
CC(=O)c1c(O)c2ccccc2n(C2CCCCC2)c1=O	65*	19	0	18	49	56*
Nc1nnc(N)c2ccccc12	7	14	12	1	-18	0
CN1c2ccccc2C(C)(C)C12C=Nc1c(cc(N3CCOCC3)c3ccccc13)O2 (centres undefined)	24	9	-6	30	20	31
COc1cccc(/C=C2/Sc3ccc(C(=O)NCCN4CCCC4)cc3NC2=O)c1	-37	12	-6	91*	8	-28
O=C(NC1CCCCC1)C1CCCN1S(=O)(=O)c1ccc(Cl)cc1 (centres undefined)	10	14	16	7	2	3
CCN(c1ccccc1)S(=O)(=O)c1ccc(N2CCN(c3ccc(O)cc3)CC2)nc1	11	-5	1	26	8	5
COc1ccc(Nc2nc3cc(C)ccc3cc2C#N)c(OC)c1	-5	12	-33	15	21	-3
COc1ccc(S(=O)(=O)N2CCCC(C(=O)NCc3ccccc3)C2)cc1 (centres undefined)	2	1	5	11	-3	17
CC1CCCCCCC1OC(=O)c1ccccc1C(=O)O (centres undefined)	5	14	4	-6	4	5
CC(C)(C)c1ccc(OCC(=O)NNC(=O)C2CCCO2)cc1 (centres undefined)	2	4	7	-8	-3	17
O=C(Nc1ccn(Cc2c(F)c(F)cc(F)c2F)n1)c1ccc(COc2ccccc2Cl)cc1	27	-66	-2	9	-28	0
Cc1ccc(NC(=O)c2ccc(OC(F)(F)F)cc2)cc1S(=O)(=O)N(C)C	52*	-26	6	-28	-2	13
COCCNc1nc(NCc2ccc(NC(C)=O)cc2)c2sc(-c3ccccc3)cc2n1	-52	-28	-54*	25	-38	-69
O=C(CNc1ccc(F)cc1)N/N=C/c1c(O)ccc2ccccc12	18	-9	2	51*	15	24
Cc1cc(-c2ccc(C(C)C)c(S(=O)(=O)N3CCOc4ccccc43)c2)on1	-7	17	-4	16	8	15
CCOC(=O)c1c(C)[nH]c(C(=O)OCC(=O)NC2CCS(=O)(=O)C2)c1C (centres undefined)	87*	8	5	2	-3	.
O=C1CC(NC23CC4CC(CC(C4)C2)C3)C(=O)N1c1ccc2c(c1)OCO2 (centres undefined)	33	-29	-7	-28	5	56*
Cc1occc(=O)c1O	5	-1	-88*	-5	-17	-3
